Assays:
Assay in all cases: PBM binding z-score (relative to random genomic background probes); higher = stronger binding; sequences stand for … in GC…GCGATTGACAGCGTAGAATGAAGG
[1] = system: FXR:RXRa (NR concentration 270 nM, RXRa partner concentration 90 nM)
Procedure, shortened: (§1)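 Custom Agilent 4×180K protein-binding microarrays carried double-stranded probes, each with a 34-nt variable region. These regions held direct-repeat seeds, single-nucleotide variants, half-site ablations and random human genomic background sequences. Ligand-free nuclear receptor dimers were incubated on the arrays for 1 h, antibodies against each partner (one per run) detected binding, and scanned fluorescence was regression-normalized. Binding z-scores take the random background probes as reference.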

[2] = system: LXRa:RXRa (NR concentration 270 nM, RXRa partner concentration 90 nM)
Procedure, shortened: as §1

[3] = system: LXRa homodimer (NR concentration 270 nM)
Procedure, shortened: as §1

[4] = system: LXRb:RXRa (NR concentration 270 nM, RXRa partner concentration 90 nM)
Procedure, shortened: as §1

[5] = system: LXRb homodimer (NR concentration 270 nM)
Procedure, shortened: as §1

[6] = system: PPARa:RXRa (NR concentration 270 nM, RXRa partner concentration 90 nM)
Procedure, shortened: as §1

[7] = system: PPARg:RXRa (NR concentration 180 nM, RXRa partner concentration 90 nM)
Procedure, shortened: as §1

[8] = system: PPARg:RXRa 270nM:90nM, anti-RXR (NR concentration 270 nM, RXRa partner concentration 90 nM)
Procedure, shortened: as §1

[9] = system: PPARg:RXRa 30nM:10nM, anti-RXR (NR concentration 30 nM, RXRa partner concentration 10 nM)
Procedure, shortened: as §1

[10] = system: PPARg:RXRa 90nM:30nM, anti-RXR (NR concentration 90 nM, RXRa partner concentration 30 nM)
Procedure, shortened: as §1

[11] = system: PPARg:RXRa DBDmut IVT, anti-RXR (DBD mutation: RXRa K156A/R161A, NR concentration 270 nM, RXRa partner concentration 90 nM)
Procedure, shortened: as §1

[12] = system: PPARg:RXRa IVT, anti-PPARg (NR concentration 270 nM, RXRa partner concentration 90 nM)
Procedure, shortened: as §1

[13] = system: PPARg DBDmut:RXRa IVT, anti-PPARg (DBD mutation: PPARg1 K132A/R137A, NR concentration 270 nM, RXRa partner concentration 90 nM)
Procedure, shortened: as §1

[14] = system: PPARg DBDmut IVT, anti-PPARg (DBD mutation: PPARg1 K132A/R137A, NR concentration 270 nM)
Procedure, shortened: as §1

[15] = system: PPARg homodimer (NR concentration 180 nM)
Procedure, shortened: as §1

[16] = system: PXR:RXRa (NR concentration 270 nM, RXRa partner concentration 90 nM)
Procedure, shortened: as §1

[17] = system: PXR homodimer (NR concentration 270 nM)
Procedure, shortened: as §1

[18] = system: RARa:RXR (NR concentration 270 nM, RXRa partner concentration 90 nM)
Procedure, shortened: as §1

[19] = system: RARa homodimer (NR concentration 270 nM)
Procedure, shortened: as §1

[20] = system: RARb:RXRa (NR concentration 270 nM, RXRa partner concentration 90 nM)
Procedure, shortened: as §1

Sequence	PBM binding z-score [1]	PBM binding z-score [2]	PBM binding z-score [3]	PBM binding z-score [4]	PBM binding z-score [5]	PBM binding z-score [6]	PBM binding z-score [7]	PBM binding z-score [8]	PBM binding z-score [9]	PBM binding z-score [10]	PBM binding z-score [11]	PBM binding z-score [12]	PBM binding z-score [13]	PBM binding z-score [14]	PBM binding z-score [15]	PBM binding z-score [16]	PBM binding z-score [17]	PBM binding z-score [18]	PBM binding z-score [19]	PBM binding z-score [20]
GGAACGAGGGCAAAGCTGATAGCATCTGTCGACG	0.392	0.366	-0.605	-0.126	-0.711	1.68	1.5	1.78	0.251	1.17	4.19	2.81	0.774	-0.247	0.0511	0.048	-0.0388	0.0386	-0.822	1.99
GCGACTGGGGCAAAGCATGTTACCATAAGGTTGG	-0.69	-0.602	-0.362	-0.192	-1.06	0.898	1.61	2.22	0.294	1.58	4.73	3.23	-0.245	-0.674	0.0632	-0.48	-0.713	-0.255	-1.06	0.551
ATATGTACGTTAAGGGTCATTCAGGTTGGTTCGC	4.5	4.13	2.57	4.2	1.31	4.74	4.87	6.38	4.9	6.21	0.825	3.15	3.4	3.29	2.8	5.22	2.21	4.96	1.35	3.21
GATACAGGGTCAGCTAGAGGCCAGGGTATGGAAA	4.42	2.81	-0.258	2.46	-0.476	4.43	3.61	3.44	0.426	2.14	0.631	2.38	0.352	-0.589	2.74	2.94	0.0758	4.28	0.0773	4.06
TCTTGTCGATCAAAGGTTAAGAAAGCCGAAGCCT	1.41	1.95	0.175	1.9	0.245	3.76	5.79	6.32	5.47	6.64	1.37	2.3	-0.0137	0.486	0.668	1.62	-0.394	2.19	-0.0364	1.91
GCTAGCAGGCCATTTGGGTCACTCAGTGACGGGC	0.0736	-0.00862	-0.609	-0.133	-1.43	1.14	0.272	0.402	-0.825	-0.0196	1.94	2.44	-0.601	-0.52	-0.213	0.3	-0.321	0.684	-0.725	1.44
ACTAATAGTTGACTTAGGGCAACCGATACGACGC	0.35	0.168	0.0838	-0.131	0.352	-0.132	0.962	0.054	0.137	0.153	0.0501	0.335	0.861	0.863	0.622	0.0101	0.295	0.399	0.56	1.01

— the supplement of paper PMC6555819
